# In PubChem BioAssay:
# Active and inactive are the calls of the source. Unless noted, no rule for the calls is given here.
# What was measured:
# [1] = compounds binding Alexa647 anti-His antibody – biochemical, small-molecule microarray, 635 nm fluorescence, artefact control for SMM control protein annotation, primary screen (AID 1128); conditions: higher = more signal;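 also: score merges feature fluorescence with signal-to-noise for each printed compound spot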
# [2] = tested on: Human papillomavirus type 1a E7 protein (residues 1-88); assay: HPV1a E7 small-molecule binders, primary screen, biochemical, small-molecule microarray, residues 1-88, 635 nm (AID 1129); conditions: small-molecule microarray binding, fluorescence 635 nm; higher = more signal
# [3] = target: Focal adhesion kinase 1 (Homo sapiens) (UniProt Q05397); assay: PTK2 protein binding on printed compound slides – biochemical, small-molecule microarray, 635/667 nm fluorescence, BSA, DTT, primary screen (AID 1130); conditions: 635 nm fluorescence, higher = more signal;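 also: composite of spot emission at 667 nm and signal to noise over triplicate slides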
# Chain of Focal adhesion kinase 1 (Homo sapiens) (Q05397 whole entry, looked up): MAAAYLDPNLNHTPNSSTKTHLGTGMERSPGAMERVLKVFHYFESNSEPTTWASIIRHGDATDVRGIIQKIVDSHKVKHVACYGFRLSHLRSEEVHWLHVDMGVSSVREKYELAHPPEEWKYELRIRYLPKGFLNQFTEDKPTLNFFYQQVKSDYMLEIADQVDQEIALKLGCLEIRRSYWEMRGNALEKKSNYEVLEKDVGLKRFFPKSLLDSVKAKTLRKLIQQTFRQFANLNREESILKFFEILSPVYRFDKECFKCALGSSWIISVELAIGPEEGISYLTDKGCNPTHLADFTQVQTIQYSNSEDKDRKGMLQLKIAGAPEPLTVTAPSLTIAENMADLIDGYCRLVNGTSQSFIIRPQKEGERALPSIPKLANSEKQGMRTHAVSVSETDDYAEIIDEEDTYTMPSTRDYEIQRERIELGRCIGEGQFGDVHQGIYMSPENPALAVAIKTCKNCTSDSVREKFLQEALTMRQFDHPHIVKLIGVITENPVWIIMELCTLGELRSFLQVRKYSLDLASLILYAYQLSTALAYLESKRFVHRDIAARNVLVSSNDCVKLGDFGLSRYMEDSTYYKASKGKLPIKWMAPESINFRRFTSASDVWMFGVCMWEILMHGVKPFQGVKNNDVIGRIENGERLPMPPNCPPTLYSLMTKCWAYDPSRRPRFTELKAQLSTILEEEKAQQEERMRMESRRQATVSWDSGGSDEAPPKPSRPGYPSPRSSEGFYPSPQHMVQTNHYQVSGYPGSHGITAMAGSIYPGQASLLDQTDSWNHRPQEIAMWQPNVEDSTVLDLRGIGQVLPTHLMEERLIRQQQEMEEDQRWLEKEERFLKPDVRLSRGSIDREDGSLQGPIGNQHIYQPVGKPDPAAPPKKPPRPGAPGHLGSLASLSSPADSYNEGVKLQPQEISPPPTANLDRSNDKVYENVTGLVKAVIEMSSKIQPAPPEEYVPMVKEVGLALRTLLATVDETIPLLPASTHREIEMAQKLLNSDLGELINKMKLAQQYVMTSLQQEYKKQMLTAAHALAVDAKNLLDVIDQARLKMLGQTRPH
# [4] = tested on: Fibrinogen (Alexa647-labelled); assay: Alexa647-fibrinogen binding to printed small molecules – biochemical, small-molecule microarray, 635/667 nm fluorescence, artefact control for SMM control-protein annotation, profiling panel (AID 1131); conditions: fibrinogen-A647 binding fluorescence, higher = more signal;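 also: z-score merges 667 nm fluorescence with per-spot signal-to-noise over triplicate slides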
# [5] = target: Follistatin (Homo sapiens) (UniProt P19883); assay: FST protein binding to printed compounds – biochemical, small-molecule microarray, 635/667 nm fluorescence, primary screen (AID 1132); conditions: 635 nm fluorescence, higher = more signal
# Chain of Follistatin (Homo sapiens) (P19883 whole entry, looked up): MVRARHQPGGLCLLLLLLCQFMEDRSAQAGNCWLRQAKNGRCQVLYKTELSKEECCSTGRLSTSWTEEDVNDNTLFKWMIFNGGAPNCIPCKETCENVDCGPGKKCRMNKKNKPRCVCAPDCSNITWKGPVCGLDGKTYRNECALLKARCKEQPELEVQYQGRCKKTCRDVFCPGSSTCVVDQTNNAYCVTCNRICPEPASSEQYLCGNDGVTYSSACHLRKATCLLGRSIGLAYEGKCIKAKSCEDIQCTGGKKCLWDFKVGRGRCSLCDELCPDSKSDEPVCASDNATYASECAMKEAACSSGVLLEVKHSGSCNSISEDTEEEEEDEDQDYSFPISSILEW
# [6] = target: Fibroblast growth factor 2 (Homo sapiens) (UniProt P09038); assay: basic fibroblast growth factor binding to printed compounds – biochemical, small-molecule microarray, 635/667 nm fluorescence, primary screen (AID 1133); conditions: FGF2, fluorescence 635/667, higher = more signal
# Chain of Fibroblast growth factor 2 (Homo sapiens) (P09038 whole entry, looked up): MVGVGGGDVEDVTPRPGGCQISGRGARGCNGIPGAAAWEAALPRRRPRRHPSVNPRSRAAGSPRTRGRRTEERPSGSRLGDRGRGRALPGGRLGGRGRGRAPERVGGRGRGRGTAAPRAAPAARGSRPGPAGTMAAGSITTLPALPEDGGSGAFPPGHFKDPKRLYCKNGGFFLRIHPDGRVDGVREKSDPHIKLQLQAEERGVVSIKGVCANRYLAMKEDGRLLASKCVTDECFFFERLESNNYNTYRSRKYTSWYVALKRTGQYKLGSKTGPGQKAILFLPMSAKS
# [7] = JC-1 mitochondrial potential readout, lung cancer cells – cell-based, A549, JC-1 fluorescence, basal, 24 h, 100 nL, profiling panel (AID 1138); conditions: higher = more signal;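 also: A549 lung adenocarcinoma cells under basal conditions with no added stimulus; test concentration not given here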
# Lefty1 = Lefty1 protein binding to printed compounds – biochemical, small-molecule microarray, 635/667 nm fluorescence, primary screen (AID 1139); conditions: fluorescence 635/667, higher = more signal
# [8] = tested on: wheat germ agglutinin (Triticum aestivum), Alexa647-labelled; assay: Alexa647-WGA lectin binding to printed small molecules – biochemical, small-molecule microarray, 635/667 nm fluorescence, artefact control for SMM control-protein annotation, profiling panel (AID 1140); conditions: WGA-A647 binding, 635 nm fluorescence, higher = more signal;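 also: score merges 667 nm feature emission with signal to noise over triplicate slides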
# [9] = target: Luciferin 4-monooxygenase (Photinus pyralis) (UniProt P08659); assay: inhibition of purified Photinus pyralis luciferase – biochemical, luminescence, purified enzyme, 2006 set, primary screen (AID 1141); conditions: purified firefly luciferase, SteadyGlo luminescence, 30 min; higher = more signal, called active from +8 up or from −8 down;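 also: cell-free assay with purified firefly luciferase at 100 ng per well in PBS; test concentration not given here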
# Chain of Luciferin 4-monooxygenase (Photinus pyralis) (P08659 whole entry, looked up): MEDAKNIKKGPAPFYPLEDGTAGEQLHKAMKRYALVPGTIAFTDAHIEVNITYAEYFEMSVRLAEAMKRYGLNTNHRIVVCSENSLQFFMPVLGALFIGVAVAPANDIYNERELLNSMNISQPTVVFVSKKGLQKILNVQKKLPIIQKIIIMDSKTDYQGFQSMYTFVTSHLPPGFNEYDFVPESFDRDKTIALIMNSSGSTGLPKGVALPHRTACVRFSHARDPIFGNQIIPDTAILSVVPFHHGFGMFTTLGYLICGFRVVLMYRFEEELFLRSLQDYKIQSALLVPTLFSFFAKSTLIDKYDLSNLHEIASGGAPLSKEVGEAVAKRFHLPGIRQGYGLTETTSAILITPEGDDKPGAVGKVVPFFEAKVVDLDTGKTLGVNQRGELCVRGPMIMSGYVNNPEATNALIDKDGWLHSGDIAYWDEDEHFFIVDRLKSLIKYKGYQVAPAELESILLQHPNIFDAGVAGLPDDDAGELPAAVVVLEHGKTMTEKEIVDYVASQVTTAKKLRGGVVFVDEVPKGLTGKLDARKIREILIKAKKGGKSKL
# [10] = tested on: Wnt5a (protein binding on small-molecule microarray); assay: small molecules binding Wnt5a protein – biophysical, small-molecule microarray, 635/667 nm fluorescence, primary screen (AID 1142); conditions: 635 nm fluorescence, higher = more signal;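 also: fluorescence read at 667 nm with signal to noise per printed feature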
# [11] = ATP-based viability of Huh7 replicon cells – cell-based, CellTiter-Glo luminescence, basal, 48 h, cytotoxicity control for HCV replication inhibitor project, primary screen (AID 1143); conditions: higher = more signal, called active from +8 up or from −8 down;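 also: Huh7 hepatoma cells carrying a hepatitis C replication reporter with no stimulus; test concentration not given here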
# [12] = Pseudomonas biofilm growth suppression – PAO1 strain, BacTiter-Glo luminescence, LB-PBS, primary screen (AID 1144); conditions: P. aeruginosa PAO1 biofilm, 12 h, higher = more signal
# [13] = basal CRE-LacZ reporter activity in PC12 – cell-based, unstimulated, primary screen (AID 1145); conditions: no forskolin, luminescence, 4.5 h, higher = more signal, called active from +8 up or from −8 down
# [14] = forskolin-driven CRE-LacZ activity in PC12 – cell-based, CRE-LacZ reporter, forskolin-stimulated, primary screen (AID 1146); conditions: luminescence, 4.5 h, higher = more signal, called active from +8 up or from −8 down;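 also: PC12 cells with 6xCRE LacZ reporter stimulated by forskolin 10 µM; beta-galactosidase reporter signal reflecting CREB driven transcription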
# [15] = target: Streptavidin (Streptomyces avidinii) (UniProt P22629); assay: compounds binding control protein streptavidin – biophysical, small-molecule microarray, 635/667 nm fluorescence, artefact control for SMM compound annotation, primary screen (AID 1147); conditions: higher = more signal;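 also: signal reflects streptavidin binding to arrayed compounds as a control protein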
# Chain of Streptavidin (Streptomyces avidinii) (P22629 whole entry, looked up): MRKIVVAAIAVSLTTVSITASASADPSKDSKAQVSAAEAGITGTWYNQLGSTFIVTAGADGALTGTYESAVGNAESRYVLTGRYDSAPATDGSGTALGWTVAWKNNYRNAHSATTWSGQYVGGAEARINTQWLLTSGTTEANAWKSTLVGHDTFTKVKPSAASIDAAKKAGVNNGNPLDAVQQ
# [16] = probe aInhba binding on compound microarray – biochemical, small-molecule microarray, 635/667 nm fluorescence, primary screen (AID 1148); conditions: higher = more signal;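 also: score merges 667nm spot fluorescence with signal-to-noise for antibody binding to printed compounds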
# Torsin-1A (Homo sapiens) [17] = target: Torsin-1A (Homo sapiens) (UniProt O14656); assay: TOR1A wild-type binding on microarray – cell lysate, small-molecule microarray, lysate, 635/667 nm, primary screen (AID 1149); conditions: COS7 hTOR1A-WT lysate, 635 nm fluorescence, higher = more signal
# Chain of Torsin-1A (Homo sapiens) (O14656 whole entry, looked up): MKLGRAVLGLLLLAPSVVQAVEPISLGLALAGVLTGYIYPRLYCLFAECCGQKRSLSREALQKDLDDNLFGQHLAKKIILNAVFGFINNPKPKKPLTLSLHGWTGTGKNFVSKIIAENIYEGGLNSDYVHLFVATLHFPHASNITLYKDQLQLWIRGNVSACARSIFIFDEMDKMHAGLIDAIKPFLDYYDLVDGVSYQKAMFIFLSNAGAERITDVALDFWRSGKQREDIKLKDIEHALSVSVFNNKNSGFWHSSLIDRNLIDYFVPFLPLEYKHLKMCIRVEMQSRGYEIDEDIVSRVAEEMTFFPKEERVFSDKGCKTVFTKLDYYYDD
# Torsin-1A (Homo sapiens) [18] = target: Torsin-1A (Homo sapiens) (UniProt O14656); assay: torsin A mutant lysate binding on microarrays – cell lysate, small-molecule microarray, COS7 lysate, 635/667 nm fluorescence, primary screen (AID 1150); conditions: COS7 hTOR1A mutant lysate, 635 nm fluorescence, higher = more signal;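 also: score pools 667 nm emission and signal to noise measuring lysate protein binding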
# [19] = tested on: Sonic hedgehog protein (Shh); assay: Sonic hedgehog microarray binding compounds – biochemical, small-molecule microarray, 635/667 nm fluorescence, primary screen (AID 1151); conditions: 635 nm fluorescence, higher = more signal;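 also: Shh protein binding to compounds spotted on small-molecule microarray slides; score combines spot fluorescence intensity with signal-to-noise across triplicate slides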
Structure (SMILES),composite z-score [1],composite z-score [2],composite z-score [3],composite z-score [4],composite z-score [5],composite z-score [6],z-score [7],composite z-score (Lefty1),composite z-score [8],z-score [9],composite z-score [10],z-score [11],z-score [12],z-score [13],z-score [14],composite z-score [15],composite z-score [16],composite z-score (Torsin-1A (Homo sapiens) [17]),composite z-score (Torsin-1A (Homo sapiens) [18]),composite z-score [19]
O=C1[C@H]2[C@H]3[C@H](O)[C@H](O)CC(=NO[C@@H]4O[C@H](CO)[C@@H](O)[C@H](O)[C@H]4O)[C@H]3CC[C@H]2C(=O)N1Cc1ccc2c(c1)OCO2,1.01,-0.186,0.0254,0.762,-0.164,-0.654,0.531,0.515,-0.205,0.654 (inactive),-0.228,-0.402 (inactive),1.58 (inactive),0.525 (inactive),-0.576 (inactive),0.595,-0.0719,0.838,0.181,-0.928
CC(C)N1CC=CC23O[C@@H]4C=CCCOC(=O)C4[C@H]2C(=O)N(CCCCCCO)[C@@H]3C1=O (stereo not given in full),-0.112,-0.807,-0.268,-1.2,-0.851,-1.6,0.526,-0.187,-1.32,-0.127 (inactive),-0.952,0.471 (inactive),-0.454 (inactive),-0.488 (inactive),-0.905 (inactive),-0.717,-0.003,-1.12,-1.57,0.011
COCCOC(=O)N1C(=O)[C@@]2(c3cc(C#Cc4ccc(OC)cc4)ccc31)[C@H](c1ccc(O)cc1)N1[C@H](c3ccccc3)[C@H](c3ccccc3)OC(=O)[C@H]1[C@@H]2C(N)=O,0.308,1.17,0.126,0.972,1.3,0.852,-1.47,0.728,0.779,0.556 (inactive),0.586,-2.75 (inactive),-0.97 (inactive),-0.752 (inactive),-0.94 (inactive),0.417,-0.0947,0.187,0.825,1.44
C#CCCCON=C1C[C@@H](O)[C@@H](O)[C@@H]2[C@@H]3C(=O)N(CCC(=O)OCC)C(=O)[C@@H]3CC[C@@H]12,-0.264,-0.0592,0.934,0.211,-1.11,-0.823,-0.139,-0.655,0.662,0.224 (inactive),0.109,0.402 (inactive),-0.262 (inactive),1.15 (inactive),-0.0962 (inactive),0.842,0.027,-0.343,0.612,-0.948
CCOC(=O)[C@H](Cc1ccccc1)NC(=O)CCC1CC(OC(=O)NCCc2ccc(F)cc2)CC2(CCCC(COC(=O)NCC(c3ccccc3)c3ccccc3)O2)O1 (stereo not given in full),0.999,0.517,0.111,0.7,0.831,0.563,0.597,0.68,0.554,0.715 (inactive),0.0879,-0.792 (inactive),0.338 (inactive),0.286 (inactive),1.23 (inactive),0.388,-0.248,-0.0715,0.656,0.719
C#C[C@@H]1Oc2ccccc2S(=O)(=O)N2CCC[C@H]12,0.104,-0.283,0.193,-0.635,0.562,0.155,-0.273,0.0495,-0.249,-0.0351 (inactive),0.0869,0.299 (inactive),0.405 (inactive),1.58 (inactive),0.14 (inactive),0.261,-0.154,-0.0705,0.0535,0.101
O=C1[C@H]2[C@H]3[C@H](O)[C@H](O)CC(=NO[C@@H]4O[C@H](CO)[C@@H](O)[C@H](O)[C@H]4O)[C@@H]3CC[C@H]2C(=O)N1c1ccc(F)cc1F,0.537,0.534,-0.33,0.273,0.438,0.209,0.242,0.386,0.0553,0.523 (inactive),0.166,0.115 (inactive),0.593 (inactive),0.0711 (inactive),0.767 (inactive),0.38,-0.0719,0.851,1.1,0.51
CC(C)[C@@H](OCc1ccccc1)[C@H](C)C=NOC[C@@H](C)[C@H](OCc1ccccc1)C(C)C,0.0377,0.289,0.121,-0.0745,0.426,0.139,-0.753,0.595,-0.0388,-0.11 (inactive),0.187,0.459 (inactive),0.627 (inactive),0.471 (inactive),-0.144 (inactive),0.118,-0.128,0.256,0.204,0.256
COCCCNC(=O)[C@@]1(CCS(=O)(=O)c2ccccc2)N=C(c2ccc(OCCCO)cc2)O[C@H]1c1ccccc1,2.98,1.25,0.746,0.878,0.695,0.426,2.39,-0.854,0.716,-1.79 (inactive),0.68,-1.7 (inactive),-0.701 (inactive),0.951 (inactive),0.353 (inactive),0.188,0.38,1.45,2.73,-0.766
Cc1cc(C)c(-c2cc([C@H](C)ON=C3[C@H]4CCn5c(=O)n(-c6ccccc6)c(=O)n5[C@H]4[C@H](O)[C@@H]4O[C@H]34)on2)c(C)c1,-0.286,0.748,0.422,0.382,0.692,0.627,1.32,0.652,-0.0095,0.154 (inactive),0.266,-1.72 (inactive),1.96 (inactive),0.229 (inactive),1.43 (inactive),0.548,-0.0066,0.595,0.754,0.767
